# Results from publication PMC4336329 (PLoS ONE, 2015).
# In all, about 310,000 compounds went through this assay and about 14,000 (4.5%) showed an effect of 50% or more. The effect is printed as a negative number. What follows is part of a selection rich in strong results, with near analogues and random picks from the rest.
# Molecular target: human ether-à-go-go-related gene (hERG) potassium channel (human, UniProt Q12809)
# Experiment: primary screen, population patch clamp on CHO cells stably expressing hERG; higher = less effect of the substance
# 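Note: peak tail current of the secondary pulse compared with the same well before compound.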
# human ether-à-go-go-related gene (hERG) potassium channel, sequence (Q12809 whole entry, looked up): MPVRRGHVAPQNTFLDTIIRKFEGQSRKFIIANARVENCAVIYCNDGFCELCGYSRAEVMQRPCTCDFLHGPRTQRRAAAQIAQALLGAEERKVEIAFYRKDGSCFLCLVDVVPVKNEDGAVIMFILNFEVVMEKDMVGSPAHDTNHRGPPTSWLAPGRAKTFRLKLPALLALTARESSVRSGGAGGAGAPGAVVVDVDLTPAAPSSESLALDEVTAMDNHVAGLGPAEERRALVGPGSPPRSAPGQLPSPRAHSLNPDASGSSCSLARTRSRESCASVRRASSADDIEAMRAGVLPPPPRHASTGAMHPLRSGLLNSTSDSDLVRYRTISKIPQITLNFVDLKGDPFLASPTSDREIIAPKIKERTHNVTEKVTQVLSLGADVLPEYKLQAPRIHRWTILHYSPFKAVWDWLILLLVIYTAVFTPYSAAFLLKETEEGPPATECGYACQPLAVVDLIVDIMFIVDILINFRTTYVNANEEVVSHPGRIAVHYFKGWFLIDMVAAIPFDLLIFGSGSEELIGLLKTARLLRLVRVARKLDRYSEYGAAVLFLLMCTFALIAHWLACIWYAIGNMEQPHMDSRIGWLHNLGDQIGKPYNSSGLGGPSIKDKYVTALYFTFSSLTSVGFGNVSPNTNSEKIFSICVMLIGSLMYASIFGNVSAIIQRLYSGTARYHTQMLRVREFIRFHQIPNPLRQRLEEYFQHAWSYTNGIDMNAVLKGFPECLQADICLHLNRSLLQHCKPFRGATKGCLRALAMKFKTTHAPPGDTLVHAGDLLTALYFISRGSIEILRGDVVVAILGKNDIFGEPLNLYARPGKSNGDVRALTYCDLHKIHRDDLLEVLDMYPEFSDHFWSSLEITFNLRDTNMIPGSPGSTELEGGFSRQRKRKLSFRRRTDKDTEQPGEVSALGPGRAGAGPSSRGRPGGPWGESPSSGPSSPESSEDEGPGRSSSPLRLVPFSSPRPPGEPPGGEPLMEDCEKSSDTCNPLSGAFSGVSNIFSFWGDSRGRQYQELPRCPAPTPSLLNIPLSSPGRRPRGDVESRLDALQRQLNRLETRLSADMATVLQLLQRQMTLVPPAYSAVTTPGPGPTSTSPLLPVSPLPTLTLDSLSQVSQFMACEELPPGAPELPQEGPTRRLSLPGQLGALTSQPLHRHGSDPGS
row,Compound,"hERG current change (%, negative = inhibition) at 10uM"
1,COc1ccc2cc3cc(C(=O)NCCCN4CCOCC4)oc3nc2c1,-5.55%
2,O=C(NCc1ccccc1Cl)c1cc2c(s1)CS(=O)(=O)C2,-4.86%
3,CC(C)n1cc(C(=O)N2CCCC(N3CCN(c4ccc(F)cc4)CC3)C2)cn1 (centres unmarked),-34.9%
4,COc1cc(/C=N/NC(=O)CN2CCCCC2)ccc1OCc1ccccc1,-64.1%
5,O=C(c1ccc([N+](=O)[O-])cc1)N(Cc1cccs1)C1CCS(=O)(=O)C1 (centres unmarked),-50%
6,CCNS(=O)(=O)c1ccc(Br)c(OC)c1,10.4%
7,Cc1cc(C)c2c(CCl)cc(=O)oc2c1,-1.06%
8,Cc1onc(-c2ccccc2Cl)c1C(=O)N1CCN(C(=O)c2ccco2)CC1,-16%
9,Cn1c(=O)c2sccc2n2c(CCCC(=O)N3CCN(c4ccccn4)CC3)nnc12,-11.1%
10,O=C(CN1C(=O)COc2ccc(S(=O)(=O)N3CCOCC3)cc21)NCc1ccccn1,-1.38%
11,COc1cccc(N2CCN(C(=O)C3CCCN(c4ncnc5c4nc4n5CCCCC4)C3)CC2)c1 (centres unmarked),-81.7%
12,CSc1nc2nc(-c3ccc(F)cc3)c(CCN3CCN(C)CC3)cn2n1,-2.66%
13,O=C(Nc1cc([N+](=O)[O-])ccc1F)C1CC1,-4.7%
14,CCOC(=O)c1ccc(N2Cc3ccccc3C2=N)cc1,-61.3%
15,CN(CCc1ccccc1)Cc1c[nH]c2ccccc12.O=C(O)C(=O)O,-56.7%
16,COc1ccccc1N1CCN(C(=O)Cn2c(=O)[nH]c3ccsc3c2=O)CC1,-1.18%
17,CCN1CCN(CCCNC(=O)CCC(=O)N2CCOc3ccccc32)CC1,-13%
18,Cc1cccc(NC(=O)C(C)n2cc([N+](=O)[O-])cn2)n1 (centres unmarked),-7.48%
19,O=C(/C=C/c1ccc(F)cc1)NCC1(c2ccccc2)CCOCC1,-50.5%
20,COc1ccccc1CCCNC(=O)C1CCC(=O)N(Cc2ccccc2F)C1 (centres unmarked),-1.76%
21,COC(=O)NCc1ccc(CNC(=O)OC)cc1,4.84%
22,NC(=O)Cc1nc2scc(-c3ccccc3)c2c(=O)[nH]1,37.9%
23,Cc1occc1C(=O)N1CCN(c2ccccc2)CC1,-8.67%

row,Compound,"hERG current change (%, negative = inhibition) at 10uM"
1,Cc1cc(=O)oc2cc(Oc3ccc([N+](=O)[O-])cc3C(F)(F)F)ccc12,-15%
2,N#Cc1ccccc1Oc1ccc(S(=O)(=O)N2CCCCC2)cn1,-79.6%
3,COc1ccc(-c2cn(Cc3ccc(C(N)=O)cc3)c(-c3ccncc3)n2)cc1,-60.1%
4,O=C(COC(=O)c1ccc(O)cc1O)Nc1cc(-c2ccccc2)nn1-c1ccccc1,-9.42%
5,Cc1ccc(C)c2[nH]c(=O)c(CN(CCN3CCCC3)C(=O)Nc3cccc(Cl)c3)cc12,-74.1%
6,CC(C)OCCCn1c(=O)c2ccccc2n2c(CCC(=O)N3CCN(c4ccccn4)CC3)nnc12,-71.1%
7,N=c1c(S(=O)(=O)c2ccccc2)cc2c(=O)n3ccccc3nc2n1CC1CCCO1 (centres unmarked),-34%
8,CCn1cc([C@@H]2C[C@H]3CN(Cc4cccc(Cl)c4)C(=O)[C@]34CCCN24)c(C)n1,-41.7%
9,Cc1cc(C)c(NC(=O)NC(=O)c2ccc(F)cc2)c(C)n1,-0.738%
10,COc1ccc(CCN(C(=O)c2cccc(F)c2)C2CC(=O)N(c3ccccc3)C2=O)cc1 (centres unmarked),-38.5%
11,C=CCn1c(N)c(C(=O)NCc2cccnc2)sc1=S,-35.1%
12,CCN(Cc1ccccc1)C(=O)C1CCN(Cc2ccc(OC)c(OC)c2OC)CC1.O=C(O)C(=O)O,-43.4%
13,CC(C(=O)OCC(=O)c1ccc([N+](=O)[O-])cc1)N1C(=O)C2C3C=CC(C3)C2C1=O (centres unmarked),-43%
14,O=C(CSc1nc2nccnc2c(=O)n1Cc1cccs1)Nc1ccccc1F,-69.1%
15,Cc1ccc(S(=O)(=O)N2CCCC(C(=O)NCCC3=CCCCC3)C2)cc1 (centres unmarked),-4.03%
16,CC(=O)N1N=C(C)CC1c1ccc(OCc2ccccc2)cc1 (centres unmarked),-15.5%
17,NS(=O)(=O)c1cccc(NC(=O)COC(=O)CNC(=O)c2ccc(-c3ccccc3)cc2)c1,5.77%
18,CCN(CC(=O)Nc1c(F)cccc1F)C(=O)c1cccc(-n2cccc2)c1,-27.1%
19,CCc1cccc(NC(=O)C2CC2c2ccccc2)c1 (centres unmarked),14.5%
20,NC(=O)CC(NC(=O)Cc1ccc(Cl)cc1)c1ccc(NC2CCN(Cc3ccccc3)CC2)c([N+](=O)[O-])c1 (centres unmarked),-18.5%
21,COc1cccc(CC(=O)OC(C)C(=O)NCc2ccc3c(c2)OCO3)c1 (centres unmarked),-3.97%
22,CNC(=S)N1CCN(c2ccc(Cl)c(Cl)c2)CC1,-6.17%
23,COc1ccccc1NC=C1C(=O)OC(C)(C)OC1=O,-24%

row,Compound,"hERG current change (%, negative = inhibition) at 10uM"
1,CC(C)Cc1cc(C(=O)N2CCN(C(c3ccccc3)c3ccccc3)CC2)no1,0.0803%
2,C=CCOc1ccc(/C=N/NC(=O)CN2CCCCC2)cc1OC,-61%
3,[N-]=[N+]=NC[C@H](c1ccccc1)N1CCN(Cc2ccccc2)CCC1=O,-0.754%
4,O=C(Nc1nnc(SCc2ccc(F)cc2)s1)c1cccnc1Cl,2.48%
5,CCC1Nc2ncnc(N3CCN(c4ccccc4)CC3)c2N(Cc2ccc(Cl)cc2)C1=O.O=C(O)C(F)(F)F (centres unmarked),-17.4%
6,CCC(CO)NC(=O)c1cccc(S(=O)(=O)N2c3ccccc3CC2C)c1 (centres unmarked),2.65%
7,NC(=O)CN1CCN(Cc2ccc3c(c2)OCO3)CC1,30.6%
8,O=C(Nc1cccc(F)c1)N1CCN(C/C=C/c2ccccc2)CC1,-59%
9,O=C(Nc1ccc(S(=O)(=O)N2CCOCC2)cc1)c1ccc([N+](=O)[O-])o1,-28.8%
10,O=S1(=O)c2ccccc2N=NN1Cc1ccc(Cl)cc1,16.1%
11,Cc1ccc(NC(=O)CSc2nc(=O)n(Cc3ccncc3)c3c2CCC3)c(C)c1,-26.1%
12,O=C(CNC(=O)c1[nH]cnc1C(=O)N[C@@H](Cc1ccccc1)C(=O)OCc1ccccc1)OCc1ccccc1,7.48%
13,NNc1nc2cc3c(cc2s1)OCCO3,14.1%
14,Cc1ccc(NC(=O)c2ccc(Cl)c(NC(=O)c3cccs3)c2)cc1,-12.5%
15,CCOc1ccc2oc(C(=O)N3CCN(Cc4ccccc4)CC3)c(C)c2c1,-18.4%
16,COC(=O)c1ccc(C)c(NC(=O)CCc2ccc(OC)c(OC)c2)c1,6.37%
17,CCOC(=O)C1CCN(C(=O)COC(=O)COc2ccc(Cl)cc2)CC1,13.3%
18,COc1ccc(CCNC(=O)c2c(C)nc3ccccn23)cc1,-4.75%
19,COc1ccc(CCN(C)C(=S)Nc2cccc(C)c2)cc1OC,5.19%
20,CCN1C(=O)c2ccc(C(=O)Nc3ncc(C)s3)cc2C1=O,6.29%
21,Cc1nc2ccc([N+](=O)[O-])cc2[nH]1,7.21%
22,Cn1c(=O)c2c(nc(SCCN3CCOCC3)n2Cc2ccccc2Cl)n(C)c1=O,-36.8%
23,COc1cc(O)c(C(CCN2CCCCC2)c2ccc(N(C)C)cc2)c(OC)c1 (centres unmarked),-8.43%

row,Compound,"hERG current change (%, negative = inhibition) at 10uM"
1,c1coc(CNc2ncnc3c2oc2ccccc23)c1,-22.1%
2,CCN(CC)CCCn1c2c(c(SCC(=O)Nc3ccc(F)c(F)c3)nc1=O)CCC2,-55.1%
3,CCCCn1c(SCc2nnc(-c3ccccc3)o2)nc2c1c(=O)n(C)c(=O)n2C,-56%
4,O=C(CNC(=O)c1ccccc1)OCc1cc(=O)n2cc(Br)ccc2n1,-31.6%
5,C/C(=N\NC(=O)CC(C)C)c1c(C(F)(F)F)[nH]n(-c2nc3ccccc3s2)c1=O,8.88%
6,CC(C)c1cccc(C(C)C)c1OCCCCN1CCCC1,-22.7%
7,CC(=O)Oc1ccc(/C=C(\NC(=O)c2ccco2)C(=O)NCc2ccccc2)cc1,-68.3%
8,CCOc1ccc2oc(=O)cc(CN3CCN(C(=O)c4ccco4)CC3)c2c1,-69.4%
9,Cc1ccc(CNC(=O)CCSCCC(=O)NCc2ccc(C)cc2)cc1,7.08%
10,CN1CCC(N(C)C(=S)Nc2ccc(F)cc2)CC1,21.3%
11,CN(C(=O)c1ccc(S(=O)(=O)N2CCCC2)cc1)C1CCS(=O)(=O)C1 (centres unmarked),4.75%
12,CCCc1ncc(CN2CCCC(C(=O)Nc3ccc(-c4cccc(OC)c4)cc3)C2)cn1 (centres unmarked),-39.7%
13,COC(=O)C(C(=O)OC)C(C[N+](=O)[O-])c1ccc(OC)cc1 (centres unmarked),-6.91%
14,CCOC(=O)Nc1ccc2c(c1)N(C(=O)OC)c1ccccc1CC2,-2.44%
15,O=C(COC(=O)C1CSC2(c3ccc(F)cc3)CCC(=O)N12)NC(=O)NC1CCCC1 (centres unmarked),-4.24%
16,COc1cccc(CC2(CO)CCN(Cc3cn(C)nc3C)CC2)c1,18.3%
17,N/C(=N\O)c1ccccc1-n1cccc1,25.7%
18,COc1ccccc1N1CCN(C(CNS(=O)(=O)c2ccccc2)c2cccnc2)CC1 (centres unmarked),-7.98%
19,COc1ccc(CC(=O)Nc2nc3n(n2)C(c2ccccc2)CC(=O)N3)cc1OC (centres unmarked),5.18%
20,CCOC(=O)c1c(-c2ccccc2)oc2ccc(O)c(CN3CCOCC3)c12,-37%
